According to PubChem BioAssay (NCI):
The panel holds about 83,000 compounds, 20% with a hit somewhere; the sample as a whole holds those more often.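 Method: cells in 96-well plates; compound added at one concentration; 48 h incubation; percent growth measured; values under 10 scored active.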 Active and inactive are the calls of the source.

How the values were obtained:
Test in all cases: NCI-60 one-dose screen, 48 h (100 = growth as untreated, 0 = no growth, -100 = all killed)
Conditions in all cases: 10 µM unless noted
T-47D breast = system: T-47D breast
BT-549 breast = system: BT-549 breast
MDA-MB-435 melanoma = system: MDA-MB-435 melanoma
SW-620 colon = system: SW-620 colon
MCF7 breast = system: MCF7 breast
HCT-116 colon = system: HCT-116 colon
HCC-2998 colon = system: HCC-2998 colon
KM12 colon = system: KM12 colon

Measured: growth

O=C(Nc1ccc(Cl)cn1)C1(c2ccccc2)CCCCC1
inactive: T-47D breast 94.7% | BT-549 breast 98.4% | MDA-MB-435 melanoma 125% | SW-620 colon 96.6% | MCF7 breast 96.3% | HCT-116 colon 117% | HCC-2998 colon 99.1% | KM12 colon 101%

CCCCCCCCCCCCCCCCCCOP(=O)(O)O
inactive: T-47D breast 106% | BT-549 breast 114% | MDA-MB-435 melanoma 101% | SW-620 colon 91.3% | MCF7 breast 101% | HCT-116 colon 106% | HCC-2998 colon 108% | KM12 colon 110%

CCCC(CCC)Oc1ccc(CCCC2=C(O)c3ccccc3C(=O)C2=O)cc1
inactive: T-47D breast 65.4% | BT-549 breast 35.5% | MDA-MB-435 melanoma 37.4% | SW-620 colon 28.1% | MCF7 breast 29% | HCT-116 colon 16.7% | HCC-2998 colon 13.4% | KM12 colon 23.7%

COc1cc(OC)c2c(=O)cc(-c3ccccc3)oc2c1
inactive: T-47D breast 91.2% | BT-549 breast 109% | MDA-MB-435 melanoma 95.8% | SW-620 colon 89.7% | MCF7 breast 102% | HCT-116 colon 88.9% | HCC-2998 colon 97% | KM12 colon 106%

O=C(/C=C1\C(=O)N(Cc2ccc([N+](=O)[O-])cc2)c2ccccc21)c1ccc(OCCN2CCCCC2)cc1
inactive: MDA-MB-435 melanoma 22.5% | HCC-2998 colon 42.1%
active: T-47D breast -62.8% | BT-549 breast -80% | SW-620 colon -78.7% | MCF7 breast -47.5% | HCT-116 colon -91.2% | KM12 colon 3.66%

COc1ccc(-c2nc(SCC(C)C)nc(Nc3ccc(C)cc3)c2C#N)cc1
inactive: T-47D breast 32.4% | BT-549 breast 85.8% | MDA-MB-435 melanoma 86.7% | SW-620 colon 54.4% | MCF7 breast 70.3% | HCT-116 colon 33.5% | HCC-2998 colon 92.5% | KM12 colon 80.8%

COc1cc(OC)c(/C=C/c2ccc3ccccc3[n+]2C)c(OC)c1
inactive: SW-620 colon 13.5% | HCC-2998 colon 13.4%
active: T-47D breast 9.72% | BT-549 breast -0.0814% | MDA-MB-435 melanoma -30.6% | MCF7 breast 3.94% | HCT-116 colon 2.2% | KM12 colon -49.2%

CCOC(=O)CCCCCCCCC(=O)OCC
inactive: T-47D breast 89.6% | BT-549 breast 109% | MDA-MB-435 melanoma 112% | SW-620 colon 107% | MCF7 breast 102% | HCT-116 colon 110% | HCC-2998 colon 98.4% | KM12 colon 105%

CCCCCCCCCC[N+](C)(C)C
inactive: T-47D breast 27.3% | BT-549 breast 46.7% | MDA-MB-435 melanoma 32.6% | SW-620 colon 19% | MCF7 breast 31.1% | HCT-116 colon 21.8% | HCC-2998 colon 22%
active: KM12 colon -51.2%

N=C(N)N=Nc1ccc(NN=C(N)N)c2ccccc12
inactive: T-47D breast 86.3% | BT-549 breast 81.1% | MDA-MB-435 melanoma 115% | SW-620 colon 103% | MCF7 breast 97.4% | HCT-116 colon 88.8% | HCC-2998 colon 106% | KM12 colon 109%

C=CCN(C)C
inactive: T-47D breast 117% | BT-549 breast 101% | MDA-MB-435 melanoma 97.1% | SW-620 colon 105% | MCF7 breast 101% | HCT-116 colon 105% | HCC-2998 colon 110% | KM12 colon 108%

CC(C)(CNC1CCCCC1)OC(=O)c1ccccc1
inactive: T-47D breast 104% | BT-549 breast 99.7% | MDA-MB-435 melanoma 107% | SW-620 colon 110% | MCF7 breast 107% | HCT-116 colon 103% | HCC-2998 colon 111% | KM12 colon 102%

Nc1ccc(S(=O)(=O)Nc2cc(F)cc(F)c2)cc1
inactive: T-47D breast 105% | BT-549 breast 88.1% | MDA-MB-435 melanoma 102% | SW-620 colon 91.6% | MCF7 breast 108% | HCT-116 colon 109% | HCC-2998 colon 106% | KM12 colon 107%

COc1ccc(/C=N/c2cc(C(C)(C)C)nn2-c2ccccc2)cc1
inactive: T-47D breast 85.8% | BT-549 breast 128% | MDA-MB-435 melanoma 95.5% | SW-620 colon 101% | MCF7 breast 88.8% | HCT-116 colon 92.8% | HCC-2998 colon 132% | KM12 colon 104%

NNC(=S)N1N=C(c2cc3ccccc3o2)CC1c1c[nH]c2ccccc12 (configuration not stated)
inactive: T-47D breast 40.3% | BT-549 breast 32.2% | MDA-MB-435 melanoma 57.8% | SW-620 colon 43.8% | MCF7 breast 20.7% | HCT-116 colon 23.8% | HCC-2998 colon 52% | KM12 colon 37.4%

CCOc1ccc(N(C)c2ccc(/C=C/C3=[N+](C)c4ccccc4C3(C)C)cc2)cc1
inactive: T-47D breast 23.2% | MCF7 breast 10.1% | HCC-2998 colon 11.4%
active: BT-549 breast 3.12% | MDA-MB-435 melanoma -51% | SW-620 colon -40.4% | HCT-116 colon -45.6% | KM12 colon -93%

COc1cccc(Cn2cc3c(c2)-c2oncc2CC3)c1
inactive: T-47D breast 65.2% | BT-549 breast 66% | SW-620 colon 26.4% | MCF7 breast 18.4%
active: MDA-MB-435 melanoma -47% | HCT-116 colon 8.74% | HCC-2998 colon -32.4% | KM12 colon 5.03%

O=C(O)c1ccc(Br)nc1
inactive: T-47D breast 99.1% | BT-549 breast 106% | MDA-MB-435 melanoma 103% | SW-620 colon 97.1% | MCF7 breast 93.8% | HCT-116 colon 98% | HCC-2998 colon 104% | KM12 colon 107%

N=C(N)c1ccc(-c2ccc(-c3ccc(F)cc3)s2)cc1
active: T-47D breast -57.5% | BT-549 breast -19.9% | MDA-MB-435 melanoma -99.2% | SW-620 colon -87.9% | MCF7 breast -83.5% | HCT-116 colon -83.3% | HCC-2998 colon -77.5% | KM12 colon -87.3%

N/C(=N\O)c1ccncc1
inactive: T-47D breast 102% | BT-549 breast 98.3% | MDA-MB-435 melanoma 100% | SW-620 colon 105% | MCF7 breast 97.2% | HCT-116 colon 102% | HCC-2998 colon 95.8% | KM12 colon 102%

O=C(N/N=C/c1coc2ccccc2c1=O)c1cc2oc(-c3ccccc3)cc2[nH]1
inactive: T-47D breast 84.7% | BT-549 breast 77.2% | MDA-MB-435 melanoma 100% | SW-620 colon 102% | MCF7 breast 97.2% | HCT-116 colon 96.5% | HCC-2998 colon 98.8% | KM12 colon 101%

C[C@@H](c1ccc2c(c1)[nH]c1ccc(Cl)cc12)c1nc2ccc(Cl)cc2[nH]1
inactive: T-47D breast 19.1% | BT-549 breast 68.2% | MDA-MB-435 melanoma 106% | SW-620 colon 98.7% | MCF7 breast 13.8% | HCT-116 colon 79.7% | HCC-2998 colon 92% | KM12 colon 81.9%

COC(=O)C(C)[C@H]1CC[C@@H]2[C@]1(C)CC=C1[C@]23C=C[C@]2(C[C@@H](OC(C)=O)CC[C@]12C)C(C(=O)OC)C3C(=O)OC (some centres not stated)
inactive: T-47D breast 78.2% | BT-549 breast 101% | MDA-MB-435 melanoma 95.1% | SW-620 colon 102% | MCF7 breast 83.9% | HCT-116 colon 63.7% | HCC-2998 colon 91.4% | KM12 colon 92.5%

C=CCNCCC#N
inactive: T-47D breast 96.3% | BT-549 breast 105% | MDA-MB-435 melanoma 109% | SW-620 colon 110% | MCF7 breast 99.5% | HCT-116 colon 100% | HCC-2998 colon 116% | KM12 colon 115%

O=C(/C=C/c1cccc(O)c1)c1cccc(-n2cc(-c3ccc(Cl)cc3)[nH]c2=O)c1
active: T-47D breast -0.126% | BT-549 breast -42.5% | MDA-MB-435 melanoma -9.55% | SW-620 colon -75.4% | MCF7 breast -8.69% | HCT-116 colon -85.2% | HCC-2998 colon -64.4% | KM12 colon -73.3%

O=C(CCC(=O)N(CCO)CCO)N(CCO)CCO
inactive: T-47D breast 98.5% | BT-549 breast 93.5% | MDA-MB-435 melanoma 109% | SW-620 colon 106% | MCF7 breast 94.6% | HCT-116 colon 95.7% | HCC-2998 colon 110% | KM12 colon 99.8%

O=C(Nn1cnc2ccccc21)N1CCCC1
inactive: T-47D breast 106% | BT-549 breast 96.5% | MDA-MB-435 melanoma 104% | SW-620 colon 109% | MCF7 breast 108% | HCT-116 colon 85.1% | HCC-2998 colon 83.7% | KM12 colon 116%

S=C(N/N=C/c1cc(Cl)cc(Cl)c1)NC12CC3CC(CC(C3)C1)C2
active: T-47D breast -8.35%
inactive: BT-549 breast 98% | MDA-MB-435 melanoma 78.4% | SW-620 colon 73.8% | MCF7 breast 82.5% | HCT-116 colon 69.4% | HCC-2998 colon 115% | KM12 colon 105%

COc1ccc(OC)c(Cn2cc3c(c2-c2ccccc2)CCc2cnoc2-3)c1
active: MDA-MB-435 melanoma -17.6%
inactive: T-47D breast 32.2% | BT-549 breast 65.3% | SW-620 colon 37.4% | MCF7 breast 44.4% | HCT-116 colon 43.2% | HCC-2998 colon 85.5% | KM12 colon 33.3%

CCC(C)CC(N)O (configuration not stated)
inactive: T-47D breast 137% | BT-549 breast 108% | MDA-MB-435 melanoma 104% | SW-620 colon 108% | MCF7 breast 101% | HCT-116 colon 111% | HCC-2998 colon 112% | KM12 colon 102%

CCCCCCCCCCCCOC(=O)/C=C\C(=O)NC(N)=O
inactive: T-47D breast 80.3% | BT-549 breast 67.7% | MDA-MB-435 melanoma 84.7% | SW-620 colon 91.2% | MCF7 breast 64.3% | HCT-116 colon 68.2% | HCC-2998 colon 110% | KM12 colon 95.4%

CNc1ccc(Nc2ccc(S(=O)(=O)O)cc2)c2c1C(=O)c1ccccc1C2=O
inactive: T-47D breast 110% | BT-549 breast 99.5% | MDA-MB-435 melanoma 95% | SW-620 colon 112% | MCF7 breast 97% | HCT-116 colon 109% | HCC-2998 colon 112% | KM12 colon 108%

Nc1ncn([C@@H]2O[C@H](CO)[C@@H](O)C2(F)F)c(=O)n1
inactive: T-47D breast 76.2% | BT-549 breast 53.6% | MDA-MB-435 melanoma 53% | SW-620 colon 51.2% | MCF7 breast 20.7% | HCT-116 colon 29.8% | HCC-2998 colon 60.4% | KM12 colon 61.2%

O=C1CCNC1
inactive: T-47D breast 107% | BT-549 breast 105% | MDA-MB-435 melanoma 104% | SW-620 colon 103% | MCF7 breast 103% | HCT-116 colon 105% | HCC-2998 colon 118% | KM12 colon 111%
